Data taken from PubChem BioAssay (Tox21).
Records with an inconclusive call do not appear. A call without a number means that no potency is given here. Calls of active or inactive are those of the source. Calls follow the shape of the dose curve; as a rule, active = well fitted cell-killing curve with a large enough effect in the repeat runs (not every such curve was filed as active); inconclusive = weak or mixed curves, or effect the other way; inactive = no such curve, though single readings can be large or run the other way.

assay: qHTS assay to identify small molecule antagonists of the farnesoid-X-receptor (FXR) signaling pathway - cell viability counter screen (AID 743221); conditions: FXR-bla HEK293T viability, CellTiter-Glo luminescence, 16 h; series mostly up to 62.6 µM; also: nearly all actives have a fitted effect of over 50% in size
From the text: National Center for Advancing Translational Sciences [NCATS]
NIH Chemical Genomics Center [NCGC]
U.S. Environmental Protection Agency [EPA]
National Institutes of Environmental Health Sciences [NIEHS]
National Toxicology Program [NTP]
U.S. Food and Drug Administration [FDA]
The farnesoid-X-receptor (FXR), a nuclear hormone receptor, is highly expressed in liver, intestine, kidney and adrenal cortex. Natural ligands of FXR are the bile acids (Cholic acid, Chenodeoxy cholic acid etc). FXR is an important regulator of diverse metabolic pathways, including the bile acid homeostasis, lipid and glucose metabolisms. FXR regulates the expression of target genes by binding either as a monomer or as a heterodimer with the retinoid X receptor (RXR). Numerous studies have reported that FXR exerts protective function during cholestasis, diabetes, liver regeneration, and cancer. To identify compounds that inhibit FXR signaling, GeneBLAzer FXR-UAS-bla HEK 293T cell line (Invitrogen, Carlsbad, CA) containing a beta-lactamase reporter gene under the control of a UAS response element was used to screen the Tox21 10K compound library. The cytotoxicity of the Tox21 compound library against the FXR-bla cell line was tested in parallel by measuring the cell viability using CellTiter-Glo assay in the same wells.
Tox21 Assay Protocol Summary:
FXR-bla cells were dispensed at 5000 cells/5uL/well in 1536-well black wall/clear bottom plates using a Multidrop Combi (Thermo Fisher Scientific, Waltham, MA) dispenser. After the assay plates were incubated at 37 C and 5% CO2 for 5 h, 23 nL of compounds dissolved in DMSO, positive controls or DMSO only was transferred to the assay plate by a Pintool station (Kalypsys, San Diego, CA), followed by addition of 1 uL Chenodeoxycholic acid (50 uM, final concentration in the wells). The assay plates were incubated at 37C for 16 h. After 1 uL of LiveBLAzerTM B/G FRET substrate was added using a Bioraptr Flying Reagent Dispenser (FRD) workstation (Beckman Coulter, Indianapolis, IN), the plates were incubated at room temperature for 2 h, and fluorescence intensity was measured by an Envision plate reader (PerkinElmer, Shelton, CT). For cell viability readout that measures cytotoxicity, 4uL/well of CellTiter-Glo reagent was added into the assay plates using a Bioraptr FRD. After 30 min incubation at room temperature, the luminescence intensity in the plates was measured using a ViewLux plate reader (PerkinElmer).

Structure (SMILES) | Potency
CC(=O)Nc1ccc(CC(=O)O)cc1 | inactive
CCOC(=O)CC(=O)OCC | inactive
C1CCCNCC1 | inactive
COc1c2ccoc2cc2oc(=O)ccc12 | inactive
CCCCC(=O)O | inactive
COc1ccccc1[N+](=O)[O-] | inactive
Cc1ccc([N+](=O)[O-])cc1N | inactive
O=C(c1ccccc1)c1ccc(O)c(O)c1O | inactive
CC[N+](CC)(CC(=O)Nc1c(C)cccc1C)Cc1ccccc1 | inactive
CC(C)c1ccc(C(C)C)cc1 | inactive
CC(C)(C)NC[C@H](O)COc1nsnc1N1CCOCC1 | inactive
OCc1ccc(Cl)cc1Cl | inactive
CC(=O)C(C)C | inactive
CCCCCC(C)=O | inactive
CCN(CC)CCNC(=O)c1ccc(N)cc1 | inactive
Nc1nc(N)c2nc(-c3ccccc3)c(N)nc2n1 | inactive
CCCCCCC(=O)O | inactive
O=C1C(N(CO)C(=O)NCO)N(CO)C(=O)N1CO (stereo not given) | inactive
CC(=O)OC/C=C(\C)CCC=C(C)C | inactive
CCc1cccc(CC)c1N | inactive

Structure (SMILES) | Potency
Cc1ccc(C(C)C)cc1 | inactive
O=C1OC(=O)c2c(Cl)c(Cl)c(Cl)c(Cl)c21 | inactive
CC(C=O)Cc1ccc(C(C)(C)C)cc1 (stereo not given) | inactive
CC/C(C)=N/O | inactive
O=[N+]([O-])c1ccccc1C(F)(F)F | inactive
COc1ccc([C@@H]2CC(=O)c3c(O)cc(O[C@@H]4O[C@H](CO[C@@H]5O[C@@H](C)[C@H](O)[C@@H](O)[C@H]5O)[C@@H](O)[C@H](O)[C@H]4O)cc3O2)cc1OC | inactive
CCCOCC(C)O (stereo not given) | inactive
Cc1ccccc1C=O | inactive
Cc1ccc(C)c(S(=O)(=O)O)c1 | inactive
O=C1CCCCCCCCCCC1 | inactive
Nc1cccc(N)n1 | inactive
CCCCCCCCC(=O)O | inactive
N#CCC(=O)O | inactive
Oc1ccc(Cc2ccccc2O)cc1 | inactive
CCCCCCCC(=O)O | inactive
Cc1ncc(CO)c(CO)c1O | inactive
Cc1nnc(NS(=O)(=O)c2ccc(N)cc2)s1 | inactive
O=C(O)C1=NN(c2ccc(S(=O)(=O)O)cc2)C(=O)C1 | inactive
CCCCCCCCCCCC(=O)N(C)CC(=O)O | inactive
C[Si](C)(C)N[Si](C)(C)C | inactive
